Bioassay records from PubChem.
Sampled rows, rich in hits. Any-hit rate of the full collection: about 4%.
Measles CPE: protection of cells from measles virus; actives 1.5% (n = 140,000); protection (pct of control), % at 4 µM; AID 841; Measles virus-infected cells, CPE protection, absorbance; in the data active means protection mostly above about 24%, no sharp cut-off; inactive means mostly below about 26%
Arbovirus anti: arbovirus infection inhibition; inhibition, % at 10 µM; actives 0.37% (n = 200,000); arbovirus infection cell-based antiviral screen; in the data active means inhibition above about 30%
Cl transport mod: modulates chloride dependent transport by human KCC2; actives 2.2% (n = 190,000); Q9H2X9; KCC2 cells, thallium flux FluoZin-2 fluorescence; AID 1456; B-score of Tl+ flux slope (higher = more flux/activation; lower = inhibition) at 10 µM;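 active means thallium flux slope and its plate-corrected score both differing from the plate sample mean at a set confidence after two filtering rounds, in either direction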;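 further: slope of fluorescence scaled to starting intensity during 10 to 20 s after thallium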
Target sequence (Q9H2X9 whole entry, looked up): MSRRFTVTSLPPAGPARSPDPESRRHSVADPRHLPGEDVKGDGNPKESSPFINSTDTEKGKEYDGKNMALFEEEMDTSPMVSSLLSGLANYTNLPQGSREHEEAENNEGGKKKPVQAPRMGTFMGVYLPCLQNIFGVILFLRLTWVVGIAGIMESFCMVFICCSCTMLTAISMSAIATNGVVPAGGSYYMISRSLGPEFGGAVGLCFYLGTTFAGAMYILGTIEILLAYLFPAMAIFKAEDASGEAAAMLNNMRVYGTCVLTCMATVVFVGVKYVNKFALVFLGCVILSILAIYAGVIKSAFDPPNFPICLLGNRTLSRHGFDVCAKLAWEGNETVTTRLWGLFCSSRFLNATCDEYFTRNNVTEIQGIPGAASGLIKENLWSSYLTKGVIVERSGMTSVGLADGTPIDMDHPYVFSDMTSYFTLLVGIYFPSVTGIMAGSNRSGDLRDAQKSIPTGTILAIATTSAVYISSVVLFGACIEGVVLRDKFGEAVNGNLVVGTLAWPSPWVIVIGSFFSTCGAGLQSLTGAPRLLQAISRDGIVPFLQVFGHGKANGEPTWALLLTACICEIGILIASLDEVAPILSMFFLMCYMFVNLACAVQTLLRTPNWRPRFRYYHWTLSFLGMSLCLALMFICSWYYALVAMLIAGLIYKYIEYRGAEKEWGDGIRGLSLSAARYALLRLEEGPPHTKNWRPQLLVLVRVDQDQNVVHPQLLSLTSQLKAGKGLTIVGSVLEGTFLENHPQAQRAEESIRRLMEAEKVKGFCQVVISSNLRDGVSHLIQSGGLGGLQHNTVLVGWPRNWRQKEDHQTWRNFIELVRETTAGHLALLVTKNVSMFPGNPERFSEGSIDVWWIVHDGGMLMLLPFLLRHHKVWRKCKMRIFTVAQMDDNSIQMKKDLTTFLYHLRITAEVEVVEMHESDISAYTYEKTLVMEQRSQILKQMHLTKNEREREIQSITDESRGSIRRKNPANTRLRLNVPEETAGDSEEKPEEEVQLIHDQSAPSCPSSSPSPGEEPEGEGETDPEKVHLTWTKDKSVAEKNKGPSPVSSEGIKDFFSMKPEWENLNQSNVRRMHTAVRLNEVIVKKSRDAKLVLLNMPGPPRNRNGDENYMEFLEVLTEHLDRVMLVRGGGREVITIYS
HSV replic up: HSV replication enhancement. actives 0.005% (n = 220,000). HSV replication augmentation in cells, fold increase. maximum fold increase; in the data active means maximum fold increase above about 1.5; inconclusive means no clear call, values can overlap the other calls; tested in PC3 cells
ROMK primary: modulates human ROMK potassium channel activity | Tet-inducible ROMK, thallium flux fluorescence; actives lie on both sides | actives 2% (n = 130,000) | P48048 | B-score at 10 µM | AID 1918;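 active means signal ratio slope over the read window, or its plate-corrected B-score, at least 3 SD from the plate mean, either direction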;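 further: B-score of the F/F0 ratio slope over 7 to 12 s after thallium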
KCC2 sec1: confirmation of human KCC2 transport modulators; shares compounds with Cl transport mod; HEK293-KCC2, thallium flux, FluoZin2 fluorescence; active compounds read high; normalised thallium flux (F/F0 slope) at 10 µM; actives 15% (n = 3,700); AID 1713;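 active means thallium flux slope above the same plate's solvent-only control mean plus 3 SD; inconclusive means the two replicate wells disagree; inactive means no significant difference from solvent-only control wells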
KCC2 bumet counter: thallium flux persisting under bumetanide in KCC2 cells, counter-screen secondary assay | HEK293-KCC2 + bumetanide/ouabain, thallium flux FluoZin2; active compounds read high | normalized thallium flux at 10 µM | shares compounds with Cl transport mod | actives 49% (n = 3,700);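 active means thallium entry rate above the same plate's blocked-transporter control wells by more than 3 SD; inconclusive means the two repeat wells disagree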;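 further: raw slope of fluorescence over initial fluorescence between 10 and 20 s after thallium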
KCC2 sec2: confirmation of human KCC2 transport modulators; actives 23% (n = 3,700); normalized thallium flux at 10 µM; shares compounds with Cl transport mod; HEK293-KCC2, thallium flux FluoZin2 fluorescence; actives lie on both sides; F/F0 rise rate, 10–20 s post-thallium;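 active means thallium flux slope more than 3 SD above or below the plate's solvent-only control mean, mostly below; inconclusive means the two repeat wells disagreed; inactive means no significant shift from solvent-only controls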;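 further: raw slope with 0.1% DMSO as baseline and bumetanide as block control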
HEK293 Tl flux: counter-screen for KCC2 modulators: effect in parental HEK293 cells; shares compounds with Cl transport mod; thallium flux FluoZin2, ouabain; baseline-ratio fluorescence slope, 10–20 s after thallium; thallium flux rate (normalised fluorescence) at 10 µM; actives 46% (n = 3,700); AID 1716;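 active means thallium flux rate significantly above the same plate's solvent-only control wells, beyond their mean plus 3 SD; inconclusive means the two replicate wells gave conflicting results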
KCC2 ouabain: modulates human KCC2 on retest with ouabain; shares compounds with Cl transport mod; actives 48% (n = 3,700); AID 1717; HEK293-KCC2, thallium flux FluoZin2 fluorescence; bidirectional: low = inhibitor, high = activator; raw Tl+ flux slope (below DMSO = inhibition, above = activation) at 10 µM;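 active means thallium flux slope beyond 3 SD from same-plate DMSO control mean in most replicates, usually higher, sometimes lower; inconclusive means repeat tests gave conflicting results; inactive means no significant difference from controls in most replicates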;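 further: slope of initial-normalized fluorescence between seconds 10 and 20 after thallium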
HEK293 Tl flux2: parental HEK flux effect, counter-screen 2 | actives 33% (n = 3,700) | AID 1718 | HEK293 parental, thallium flux FluoZin-2 fluorescence slope | thallium flux slope at 10 µM | shares compounds with Cl transport mod;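 active means thallium flux slope above the same plate's solvent-control mean plus 3 SD in both duplicate wells; inconclusive means duplicate wells that disagreed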;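 further: run without ouabain in cells lacking the KCC2 cotransporter; slope of fluorescence scaled to its starting value between 10 and 20 s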
Starred values were filed as active, the others as inactive; i = inactive; ? = inconclusive; · = not tested or not shown.

SMILES | Measles CPE | Arbovirus anti | Cl transport mod | HSV replic up | ROMK primary | KCC2 sec1 | KCC2 bumet counter | KCC2 sec2 | HEK293 Tl flux | KCC2 ouabain | HEK293 Tl flux2
CCOC(=O)Cn1c(O)c(N=NC(=O)OC)c2ccccc21 | · | · | 0.293 | i | · | · | · | · | · | · | ·
CCN(CC)C(=S)NC(=O)C12CC3CC(CC(C3)C1)C2 | · | 5.9 | 20.1* | i | 0.0885 | 0.00585 | 0.0549* | 0.042* | 0.0284* | 0.0428* | 0.0337*
Cc1ccc(C(=O)NCC(=O)OCC(=O)NC(C)c2ccccc2)s1 (stereo unspecified) | · | 4.4 | -0.616 | i | -0.596 | · | · | · | · | · | ·
O=C(c1nc2ccccn2c1CN1CCCC(c2nc3ccccc3o2)C1)N1CCCC1 (stereo unspecified) | · | 0.8 | -0.0253 | i | -0.948 | · | · | · | · | · | ·
COC(=O)/C(=C\c1ccc(O)cc1)c1nc2ccccc2[nH]1 | · | 15.7 | 0.0214 | i | -1.02 | · | · | · | · | · | ·
COc1cc(-c2nnc(CSc3nnc(Nc4ccc(C(C)C)cc4)s3)o2)cc(OC)c1OC | · | 11.4 | -4.04* | i | · | 0.00669 | 0.00492 | 0.025* | 0.00775 | 0.0162* | 0.0105
COc1ccc(O)c(-c2cc(-c3cccc(Br)c3)n[nH]2)c1 | 7.1 | -37.0 | -0.471 | · | 0.585 | · | · | · | · | · | ·
S=c1[nH]nc(-c2ccccn2)n1/N=C/c1ccc(-c2ccccc2Cl)o1 | · | 5.4 | 132* | i | 0.327 | 0.122* | 0.138* | 0.0307 | 0.131* | 0.148* | 0.0132*
CCN(CC)c1ccc(NC(=S)NC(=O)c2cccs2)cc1 | · | -9.1 | 21.4* | i | 0.291 | 0.0164* | 0.0787* | 0.0376 | 0.0837* | 0.0507* | 0.0197*
CC(C)(CN1CCc2ccccc2C1)NS(=O)(=O)c1ccc(Cl)cc1 | · | · | -1.24 | i | · | · | · | · | · | · | ·
CCCOc1ccc(-c2nc[nH]c2[N+](=O)[O-])cc1 | · | 15.3 | -0.0229 | i | -0.442 | · | · | · | · | · | ·
CC(C)(C)c1ccc(NNC(=O)C2CCC2)cc1 | · | · | -0.72 | i | · | · | · | · | · | · | ·
CC/C(Cc1ccccc1)=N\NC(=O)c1cc([N+](=O)[O-])cc([N+](=O)[O-])c1 | · | 7.0 | 33.3* | i | -0.0163 | 0.0183* | 0.0672* | ? | 0.033* | 0.0454* | 0.0176*
Cn1c(=O)c2ncn(CC(=O)O)c2n(C)c1=O | · | · | 1.02 | i | · | · | · | · | · | · | ·
Cc1cc(=O)[nH]n(CCO)c1=O | · | · | · | i | · | · | · | · | · | · | ·
COC1=C/C(=C/c2c(N)n3nc(-c4ccc(C)cc4)sc3nc2=O)C=CC1=O | · | 31.9* | 9.79* | ? | -1.55 | 0.00651 | 0.0629* | ? | 0.083* | ? | 0.024*
C=CCn1c(CSc2nc3ccccc3s2)n[nH]c1=S | 5.5 | 7.0 | -4.42* | i | · | 0.0153 | 0.00932* | 0.0237* | 0.00992* | 0.0144* | ?
CC(C)CSC1=NSC2=NC(=O)/C(=C\c3cccs3)C(=N)N12 | 20.5 | 48.4* | 41.7* | i | -1.18 | 0.00975* | 0.0895* | 0.0655* | 0.0665* | 0.0748* | 0.0451*
CCc1ccc(Nc2nnc(SC3CCOC3=O)s2)cc1 (stereo unspecified) | 22.7 | 9.0 | -5.31* | i | · | 0.00636 | ? | 0.0229* | 0.00685 | ? | 0.0103
Cc1ccc2[nH]c3c(c2c1)CCCC3=O | 13.6 | -1.5 | -0.388 | i | · | · | · | · | · | · | ·
C(=N\N(Cc1ccccc1)c1ccccc1)/c1ccco1 | · | 2.0 | -0.00566 | i | 0.269 | · | · | · | · | · | ·
COC(=O)c1ccccc1C(=O)N1CCCC(CCC(=O)NCc2ccc(F)c(F)c2)C1 (stereo unspecified) | · | 2.0 | 0.156 | i | -0.0225 | · | · | · | · | · | ·
